Screens as filed in PubChem.
An excerpt weighted towards active compounds, which were near 3% of everything screened.
SENP7 inh = SENP7 protease inhibitors, primary screen, biochemical, luminescence, uHTS; recombinant SENP7, Z-RLRGG-aminoluciferin luminescence, 40 min; inhibition, % at 5 µM; actives 1.5% (n = 330,000); AID 434973, 2010;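 active = inhibition above about 50% at the single test dose, limit read from the data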;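 note: plate controls were DMSO with enzyme for no effect and no enzyme buffer wells for full effect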
SENP8 block-1 = SENP8 protease inhibitors, primary screen, biochemical, luminescence | inhibition, % at 10 µM | actives 1.2% (n = 330,000) | AID 2540, 2010 | purified SENP8, Z-RLRGG-aminoluciferin cleavage | Sentrin-specific protease 8 (Homo sapiens), Q96LD8; in the data active = inhibition above about 50%
SENP8 block-2 = human SENP8 protease inhibitors, primary screen, biochemical, fluorescence, Nedd8 protein substrate, uHTS. Sentrin-specific protease 8 (Homo sapiens), Q96LD8. recombinant SENP8. inhibition, % at 20 µM. actives 0.64% (n = 360,000); in the data active = inhibition mostly above about 40%, no sharp cut-off; inactive = mostly below about 27%
SENP6 block = SENP6 protease inhibitors, primary screen, biochemical, luminescence, uHTS; AID 2599, 2010; Recombinant SENP6 catalytic domain, aminoluciferin luminescence; inhibition, % at 10 µM; Sentrin-specific protease 6 (Homo sapiens), Q9GZR1; actives 1.8% (n = 330,000);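 active = inhibition above about 50% at the single tested dose, limit read from the data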;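 note: plate controls were DMSO wells with enzyme for no effect and DMSO wells lacking enzyme for full effect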
Target sequence (Q9GZR1 628-1112 limits assumed): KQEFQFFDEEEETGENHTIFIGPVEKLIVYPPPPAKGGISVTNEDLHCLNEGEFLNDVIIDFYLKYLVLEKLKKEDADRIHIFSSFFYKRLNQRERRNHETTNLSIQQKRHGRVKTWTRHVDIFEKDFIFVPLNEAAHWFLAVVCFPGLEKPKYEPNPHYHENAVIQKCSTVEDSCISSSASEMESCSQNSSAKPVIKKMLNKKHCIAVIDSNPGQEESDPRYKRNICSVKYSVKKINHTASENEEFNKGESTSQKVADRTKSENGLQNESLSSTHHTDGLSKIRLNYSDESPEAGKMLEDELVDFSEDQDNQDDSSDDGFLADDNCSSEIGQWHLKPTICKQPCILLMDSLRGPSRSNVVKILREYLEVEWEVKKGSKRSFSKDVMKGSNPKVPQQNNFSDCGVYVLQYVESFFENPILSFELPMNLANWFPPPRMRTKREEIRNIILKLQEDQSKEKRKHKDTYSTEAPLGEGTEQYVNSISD
PPC-1+TRAIL kill = compounds killing PPC-1 cancer cells with TRAIL present, primary screen, TRAIL potentiator project, ATPLite luminescence, uHTS | PPC-1 cells + TRAIL, ATPLite viability luminescence | cell killing (% activity), % at 4 µM or 5 µM | actives 0.41% (n = 220,000);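 active = cell killing above 50% in the first pass at 4 µM, then a duplicate retest at 5 µM averaging 50% or more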;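 note: plate controls were cells with TRAIL plus DMSO for no effect and medium-only wells lacking cells for full effect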
C8 TRAIL sens = viability loss with TRAIL in NB7+C8 cells, primary screen, TRAIL sensitizer project, cell-based, ATPlite luminescence; inhibition (viability loss, TRAIL sensitization), % at 10 µM; AID 624354, 2012; actives 1% (n = 360,000);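 active = compounds causing at least 50% loss of cell viability in the single-dose screen, relative to plate controls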
SENP8 inh conf = human SENP8 protease inhibitors, confirmation, biochemical, Nedd8 protein substrate, single concentration. shares compounds with SENP8 block-2. purified SENP8, Nedd8-AMC/pro-Nedd8 cleavage fluorescence, 30 min. inhibition, % at 25 µM. actives 15% (n = 1,400). AID 624319, 2012; in the data active = inhibition mostly above about 39%, no sharp cut-off; inactive = mostly below about 34%
Active calls of the source: *; / = no result given.

SMILES	SENP7 inh	SENP8 block-1	SENP8 block-2	SENP6 block	PPC-1+TRAIL kill	C8 TRAIL sens	SENP8 inh conf
Cc1[nH][nH]c(=O)c1C(c1ccc(O)c(Br)c1)c1c(C)[nH][nH]c1=O	-8	-7	12	12	/	3	/
O=C(Cn1nnc(-c2ccc(F)cc2)n1)Nc1cccc(S(=O)(=O)N2CCCC2)c1	7	4	-12	-4	/	2	/
COc1cccc(-c2cc(C(=O)NCC3CCCO3)c3cc(C)cc(C)c3n2)c1 (stereo not drawn)	-11	1	-442	2	/	5	/
CC1CN(c2ccc([N+](=O)[O-])c(NCCOc3ccc(Cl)cc3)c2)CC(C)N1 (stereo not drawn)	-1	-6	46*	2	/	-3	16
Cc1ccnn1CC(=O)N/N=C/c1cccs1	-3	2	28	-3	10	24	/
Nc1c(NCCCN2CCOCC2)c2ccccc2oc1=O	0	4	38*	5	38	-7	-6
CCOC(=O)c1c(C)nc2ccc(Cl)cc2c1-c1ccccc1	-3	-6	4	3	12	3	/
Cn1c(=O)[nH]c(=O)c2c1nc(NCc1ccco1)n2Cc1ccccc1Cl	-2	1	12	-9	-1	-9	/
CCOC(=O)C1=C[C@@H](C(C)C)N(S(=O)(=O)c2ccc(C)cc2)[C@H]1c1ccc(C(F)(F)F)cc1	/	/	10	/	/	28	/
Cc1cccc(N2C(=O)Cc3ccccc3C2=O)c1	24	20	82*	31	/	-32	43
COC(=O)[C@@]12C[C@@H](CC(=O)N3CCC(c4ccccc4)CC3)C(=O)N(Cc3cccc4ccccc34)C1=CCC(C)(C)C2	/	/	22	/	/	8	/
COc1ccc(/C=C/C(=O)NC(=S)Nc2ccc(N3CCN(C(C)=O)CC3)cc2)cc1	2	-3	51*	-7	10	29	13
CC1(C(=O)Nc2ccc3c(c2)OCCO3)CCN1Cc1ccc2ccccc2c1 (stereo not drawn)	/	/	40*	/	/	-4	-12
CCOCCSc1nc2c(c(=O)[nH]c(=O)n2C)n1CCCc1ccccc1	12	1	44*	-2	-10	-5	34
O=C(COCC(=O)N1CCOCC1)N1CCOCC1	-3	-3	14	-18	29	0	/
COc1ccc(CCN2C(=O)CC(NCCc3ccc(S(N)(=O)=O)cc3)C2=O)cc1OC (stereo not drawn)	-2	-2	40*	-2	1	-10	21
CCOc1ccc(N2CC(C(=O)NNC(=O)c3ccc(Br)cc3)CC2=O)cc1 (stereo not drawn)	6	-1	19	8	/	17	/
COc1ccc(N2Nc3n[nH]c(N)c3N2)cc1	16	-6	51*	19	15	-3	10
COC/C=C/C1=CC2=CC(=O)C(C)(OC(=O)c3cnc4ccccc4n3)C(=O)C2=CN1CCOC (stereo not drawn)	8	5	54*	20	/	8	47*
COc1ccc(N2C(=O)CC(Nc3cccc([N+](=O)[O-])c3)C2=O)cc1 (stereo not drawn)	8	-8	47*	6	14	-7	29
Cc1cc(NC(=O)Nc2ccccc2[N+](=O)[O-])n(C)n1	5	-4	12	5	/	-14	/
Cc1ccc2nc(-c3cccc(Br)c3)c(Cc3ccccc3)n2c1	/	/	-370	/	/	-5	/
CCCNCc1cc(OC)c(OCCC)cc1Cl	2	-7	40*	2	10	-12	-3
CC(C)C1=CC(=Nc2ccc(S(N)(=O)=O)cc2)C=C(C(C)C)C1=O	11	-10	9	-17	/	-7	/
CC(C)CCNC(=O)C1(c2cccs2)CCOCC1	-4	-8	41*	17	8	-9	4
